Results filed as inconclusive are left out. Values without a mark were called inactive. The call rests on the fitted dose curve; in most records, active means well fitted cell-killing curve with a large enough effect; inconclusive means small, poorly fitted or top-dose-only effect, or effect the other way; inactive means flat fitted curve, though single readings scatter.
These compounds were tested on JEG-3 (assay: Primary qHTS to identify gynecologic anti-cancer compounds using libraries of approved drugs and bioactive compounds (AID 1345084; further: nearly all actives have a fitted effect of over 55% in size)). Details: Gynecologic cancer cell panel viability, ATPlite luminescence, 48 h; series mostly up to 57.5 µM; activity change, negative = cytotoxicity: at the top concentration.
Procedure, shortened: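 Cell viability after 48 h drug treatment, ATPlite luminescence readout; five doses.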
On the % scale 0 is the no-effect control and ±100 the full control effect.

Structure (SMILES) | activity change, negative = cytotoxicity
CN[C@@H]1[C@H](O[C@H]2[C@H](O[C@@H]3[C@@H](O)[C@H](O)[C@@H](N=C(N)N)[C@H](O)[C@H]3N=C(N)N)O[C@@H](C)[C@]2(O)CO)O[C@@H](CO)[C@H](O)[C@H]1O | 26%
CC1CCC(=O)CC(SCC(O)C(=O)O)CCC(=O)O1 (configuration not stated) | -3.14%
C=C1CC[C@H]2C(=C)CC[C@H]3C(=C)C(=O)O[C@@H]3[C@@H]12 | 15.9%
C=C1C(=O)O[C@@H]2C=C(COC(C)=O)CC/C=C(\CO)CC[C@@H]12 | -7.41% [at 38.5 µM]
CC(=O)OC1C(=O)C2C3OCC4=C3[C@@](C)(CC[C@@H]4O)CC[C@]2(C)[C@H]1C(C)C (some centres not stated) | 20.2% [at 38.5 µM]
O=c1[nH]c2cccc(N3CCN(Cc4ccc(-c5ccccc5)cc4)CC3)c2o1 | 3.46%
Cc1nc(Nc2ccc(F)cc2)nc(N2CCc3ccccc3C2C)c1C (configuration not stated) | -4.26%
C[C@@H](O[C@H]1OCCN(Cc2nn(P(=O)(O)O)c(=O)[nH]2)[C@H]1c1ccc(F)cc1)c1cc(C(F)(F)F)cc(C(F)(F)F)c1 | 0.792% [at 25.3 µM]
COC(=O)C[C@H]1[C@]2(C)C3=C(C)[C@H](c4ccoc4)C[C@H]3O[C@@H]2[C@H](O)C2[C@](C)(C(=O)OC)C=CC(=O)[C@@]21C (some centres not stated) | -1.19% [at 25.3 µM]
CC(=O)c1ccc2c(c1)[C@H](NC(=O)c1ccc(F)c(Cl)c1)[C@H](O)C(C)(C)O2 | -5.69%
CC1OC(OC2C(O)COC(O[C@@H]3[C@@H](O)[C@@H](O)[C@H](OC4C(OC(=O)[C@]56CCC(C)(C)CC5C5=CCC7[C@@]8(C)C[C@H](O)[C@H](OC9OC(CO)C(O)C(O)C9O)[C@@](C)(CO)C8[C@H](O)C[C@@]7(C)[C@]5(C)CC6)OCC(O)C4O)O[C@H]3C)C2O)C(O)C(O)C1O (some centres not stated) | -13.2% [at 6.55 µM]
CC(=O)O[C@@]12CO[C@@H]1C[C@H](O)[C@@]1(C)C(=O)[C@H](O)C3=C(C)[C@@H](OC(=O)[C@H](O)[C@@H](NC(=O)OC(C)(C)C)c4ccccc4)C[C@@](O)([C@@H](OC(=O)c4ccccc4)C12)C3(C)C (some centres not stated) | -4.59% [at 25.3 µM]
Cc1c(C(=O)NCc2cccnc2)nn(-c2ccc(Cl)cc2Cl)c1-c1ccc(Cl)cc1 | -12.5%
C=C1CCC[C@]2(C)CC/C(=C(/CO)C(=O)OC)C[C@@H]12 | 9.18%
CC/C(C)=C/C(=O)OC1C(OC2(C)CCC3C(C4C(C)CCC42)C3(C)C)OC(C)C(O)C1O (configuration not stated) | 14.1% [at 25.3 µM]
CC(C)[C@@H](c1ccc(C(F)(F)F)cc1CN(Cc1cc(C(F)(F)F)cc(C(F)(F)F)c1)c1nnn(C)n1)N1CCC(C(=O)O)CC1 | 6.99%
O=C(O)c1ccc(S(=O)(=O)N(Cc2ccc(OC(F)(F)F)cc2)c2ncc(C(F)(F)F)cc2Cl)cc1 | -3.55%
COc1ccc(OC)c(-c2ccc(NC(=O)c3ccncc3F)cc2)c1 | -10.8%
C[C@H]1CC[C@@]2(OC1)O[C@H]1CC3C4CC[C@H]5C[C@@H](O)CC[C@]5(C)C4=CC(=O)[C@]3(C)[C@H]1[C@@H]2C (some centres not stated) | 8.94% [at 25.3 µM]
O=C1c2ccc(Nc3ccc(F)cc3F)cc2CCc2ccc(OCC(O)CO)cc21 (configuration not stated) | -1.27%
CC1(C)OC[C@H](NC(=O)Nc2ccc(Br)cc2Br)[C@H](c2ccccc2)O1 | 13.2%
COc1ccc(C(=O)Nc2c(Cl)cncc2Cl)cc1OC1CCCC1 | 2.92%
